# Data as given in PubChem BioAssay (NCATS).
# Results filed as inconclusive are left out. Values without a mark were called inactive. The source made the active and inactive calls. Calls follow the shape of the dose curve; as a rule, active = well fitted curve in the direction sought with a large enough effect; inconclusive = small, poorly fitted or top-dose-only effect, or another doubt; inactive = no such curve, though single readings can be large; an effect the other way counts as inactive or inconclusive.
# How the values were obtained:
# [1] = qHTS of pediatric cancer cell lines to identify multiple opportunities for drug repurposing: Confirmatory screen for Saos-2 cells (AID 1347127); also: potency is read from the fitted curve at half-maximal effect; nearly all actives have a fitted effect of over 60% in size
# Procedure, shortened: (§1)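 Cells (500-1,000/well) rested 5 h, then received compounds for 48 h; metabolically active cells were measured by CellTiter-Glo luminescence. Final concentrations spanned up to 46 µM (MIPE, 11-point) or 0.59 nM-46 µM (NPC, 8-point) in primary screens, 11-point in follow-ups.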
# [2] = qHTS of pediatric cancer cell lines to identify multiple opportunities for drug repurposing: Confirmatory screen for OHS-50 cells (AID 1347128);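 also: potency is read from the fitted curve at half-maximal effect; compound exposure lasted 48 h at 37 degrees C; nearly all actives have a fitted effect of over 55% in size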
# Procedure, shortened: as §1
# [3] = qHTS of pediatric cancer cell lines to identify multiple opportunities for drug repurposing: Confirmatory screen for SK-N-SH cells (AID 1347129);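 also: cells exposed to compound for 48 h before viability read; nearly all actives have a fitted effect of over 60% in size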; also: potency is read from the fitted curve at half-maximal effect
# Procedure, shortened: as §1
# [4] = test system: Zika virus NS2B-NS3 protease; assay: Primary screen GU AMC qHTS for Zika virus inhibitors (AID 1347154); also: nearly all actives have a fitted effect of over 70% in size; also: potency is read from the fitted curve at half-maximal effect
# Procedure, shortened: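 Fluorogenic AMC-substrate cleavage by noncovalent NS2B-NS3 protease complex (25 nM, pH 8.0 Tris buffer with Tween 20) followed for 15 minutes at room temperature (~20% conversion). Percent inhibition from ex340/em450 signal change, fitted by 4-parameter Hill equation.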
# [5] = test system: Zika virus NS2B-NS3 protease (unlinked complex); assay: Primary screen GU Rhodamine qHTS for Zika virus inhibitors: Unlinked NS2B-NS3 protease assay (AID 1347159); also: nearly all actives have a fitted effect of over 60% in size; also: potency is read from the fitted curve at half-maximal effect
# Procedure, shortened: (§2)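 In dose–response format, inhibition of unlinked protease (25 nM) was measured with 1.5 microM bis-peptide Rhodamine110 substrate. Aprotinin served as the intraplate control.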
# [6] = test system: Zika virus NS2B-NS3 protease (linked construct); assay: Primary screen NINDS Rhodamine qHTS for Zika virus inhibitors (AID 1347160); also: nearly all actives have a fitted effect of over 55% in size; also: potency is read from the fitted curve at half-maximal effect
# Procedure, shortened: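 Each compound, titrated, sat 15 min with 25 nM linked protease before 1.5 microM Rhodamine110 substrate went in. Fluorescence gain over the next 15 min, in pH 8.0 Tris with Tween 20, gave Hill-fitted curves.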
# [7] = test system: Zika virus NS2B-NS3 protease (unlinked complex); assay: Confirmatory screen GU AMC qHTS for Zika virus inhibitors (AID 1347153); also: nearly all actives have a fitted effect of over 70% in size;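 as to Potency: enzyme at 25 nM with substrate at 10 µM below its Km of 18.3 µM; potency is read from the fitted curve at half-maximal effect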
# Procedure, shortened: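 Unlinked NS2B-NS3 complex (25 nM) in 10 mM Tris-HCl pH 8.0, 0.01% Tween 20 preincubated 15 min with compound, then 10 microM Bz-Nle-KRR-AMC (Km 18.3 µM). Fluorescence change over 15 min, normalized, Hill-fitted.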
# [8] = Vero cells viability qHTS for Zika virus inhibitors (AID 1347167); also: potency is read from the fitted curve at half-maximal effect
# Procedure, shortened: (§3)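 Luminescent ATP readout (CellTiter Glo) after 30 min at 37 degrees C gives viability; cells in DMEM + 4% FBS were treated 24 to 48 hours with compound, following overnight attachment.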
# [9] = HepG2 cells viability qHTS for Zika virus inhibitors (AID 1347168); also: potency is read from the fitted curve at half-maximal effect
# Procedure, shortened: as §3
# Furin (Homo sapiens) = Furin (Homo sapiens) (UniProt P09958); assay: Furin counterscreen qHTS for Zika virus inhibitors (AID 1347149); also: potency is read from the fitted curve at half-maximal effect; nearly all actives have a fitted effect of over 70% in size
# Procedure, shortened: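 Counterscreen measures cleavage of 2 microM BOC-RVRR-AMC, below its ~15 microM Km, by 5 nM full-length human furin at pH 7.0 after a 15-min compound preincubation. Inhibition derives from the 15-min fluorescence increase at 37C.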
# [10] = test system: Zika virus NS2B-NS3 protease (linked construct); assay: Confirmatory screen NINDS AMC qHTS for Zika virus inhibitors (AID 1347152); also: potency is read from the fitted curve at half-maximal effect; nearly all actives have a fitted effect of over 70% in size
# Procedure, shortened: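 In this dose-response qHTS, AMC release from 10 microM Bz-Nle-KRR-AMC by 1 nM linked protease is measured over 15 minutes (about 20% conversion) at pH 8.0. Percent inhibition is fitted to a 4-parameter Hill curve.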
# [11] = Confirmatory screen GU Rhodamine qHTS for Zika virus inhibitors qHTS (AID 1347157)
# Procedure, shortened: as §2
# [12] = test system: Zika virus NS2B-NS3 protease (linked); assay: 384 well plate NINDS AMC confirmatory qHTS for Zika virus inhibitors (AID 1347163);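 also: linked protease at 5 30 or 60 nM final depending on run; fluorescence of AMC released from Ac-VKTGKR-AMC peptide cleaved by the protease; top concentration of the series differs between compounds; nearly all actives have a fitted effect of over 50% in size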
# Procedure, shortened: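 Enzyme (5, 30 or 60 nM final) first met test compounds for ~15 min. The AMC-tagged peptide Ac-VKTGKR-AMC followed at 30 microM. Fluorescence was then recorded at 25 min and scaled against no-enzyme and no-inhibitor wells.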
# [13] = test system: Zika virus NS2B-NS3 protease (linked construct); assay: 384 well plate NINDS Rhodamine confirmatory qHTS for Zika virus inhibitors (AID 1347164); also: potency is read from the fitted curve at half-maximal effect; nearly all actives have a fitted effect of over 65% in size
# Procedure, shortened: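 Compounds are incubated about 15 minutes with linked protease (5, 30 or 60 nM final). Rhodamine 110-tagged Ac-LKRR substrate (10 microM final) is added and fluorescence measured after 25 minutes.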
# [14] = Tertiary RLuc qRT-PCR qHTS assay for Zika virus inhibitors (AID 1347169); also: potency is read from the fitted curve at half-maximal effect; nearly all actives have a fitted effect of over 55% in size
# Procedure, shortened: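 Orthogonal cell-based infection assay using recombinant ZIKV-RLuc (Cambodian) in Vero cells; compound added prior to virus at MOI 1-2. Incubation lasts 48-72 hrs at 37 degrees C before live-cell Renilla substrate is added and luminescence measured.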
# Chain of Furin (Homo sapiens) (P09958 whole entry, looked up): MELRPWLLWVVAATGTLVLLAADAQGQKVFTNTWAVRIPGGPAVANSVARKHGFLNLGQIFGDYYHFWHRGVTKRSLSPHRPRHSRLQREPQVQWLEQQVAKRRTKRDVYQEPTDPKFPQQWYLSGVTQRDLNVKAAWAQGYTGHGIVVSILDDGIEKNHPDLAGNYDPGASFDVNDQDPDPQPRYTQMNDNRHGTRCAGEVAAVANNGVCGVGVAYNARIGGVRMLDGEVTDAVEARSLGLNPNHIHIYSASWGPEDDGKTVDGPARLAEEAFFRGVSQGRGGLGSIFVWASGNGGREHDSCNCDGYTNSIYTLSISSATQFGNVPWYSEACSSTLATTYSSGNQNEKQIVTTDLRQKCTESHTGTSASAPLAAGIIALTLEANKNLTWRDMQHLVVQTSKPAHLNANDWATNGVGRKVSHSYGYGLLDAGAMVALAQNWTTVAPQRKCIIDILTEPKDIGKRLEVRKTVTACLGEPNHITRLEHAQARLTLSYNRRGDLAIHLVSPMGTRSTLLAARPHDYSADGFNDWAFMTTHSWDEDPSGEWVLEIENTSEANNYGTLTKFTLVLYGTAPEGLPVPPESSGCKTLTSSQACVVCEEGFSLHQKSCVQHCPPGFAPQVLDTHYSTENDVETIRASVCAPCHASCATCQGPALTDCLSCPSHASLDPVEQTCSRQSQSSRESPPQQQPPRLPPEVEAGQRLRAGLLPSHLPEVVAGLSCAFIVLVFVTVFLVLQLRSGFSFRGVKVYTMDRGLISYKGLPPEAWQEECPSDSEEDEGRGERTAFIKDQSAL
smiles,measurement,setting,value
Nc1ncnc2c1c(-c1cnc3[nH]ccc3c1)nn2C1CCCC1,Potency,[1],1.85 µM (active)
same,Potency,[2],1.85 µM (active)
same,Potency,[3],1.87 µM (active)
same,Potency,[4],inactive
same,Potency,[5],inactive
same,Potency,[6],inactive
Cc1cc(Nc2cc(NC(=O)c3c(Cl)cccc3Cl)ccn2)nc(N)n1,Potency,[1],1.31 µM (active)
same,Potency,[2],0.369 µM (active)
same,Potency,[3],13.6 µM (active)
same,Potency,[4],inactive
CCC1=C[C@@H]2CN(C1)Cc1c([nH]c3ccccc13)[C@@](C(=O)OC)(c1cc3c(cc1OC)N(C)[C@@H]1[C@@](O)(C(=O)OC)[C@H](OC(C)=O)[C@]4(CC)C=CCN5CC[C@]31[C@@H]54)C2,Potency,[1],7.37 µM (active)
same,Potency,[2],11.7 µM (active)
same,Potency,[3],5.9 µM (active)
same,Potency,[4],inactive
COc1ccc(C=Cc2cc(OC)c(OC)c(OC)c2)cc1O,Potency,[1],0.0104 µM (active)
CNC(=O)c1c(F)cccc1Nc1nc(Nc2cc3c(cc2OC)CCN3C(=O)CN(C)C)nc2[nH]ccc12,Potency,[1],3.69 µM (active)
same,Potency,[2],16.5 µM (active)
same,Potency,[3],5.9 µM (active)
same,Potency,[4],inactive
same,Potency,[5],inactive
same,Potency,[6],inactive
Cc1ccc(C(=O)Nc2cccc(C(F)(F)F)c2)cc1-c1ccc2nc(NCCN3CCOCC3)ncc2c1,Potency,[1],8.27 µM (active)
same,Potency,[2],8.27 µM (active)
same,Potency,[3],inactive
same,Potency,[7],inactive
same,Potency,[5],inactive
same,Potency,[6],inactive
same,Potency,[8],inactive
same,Potency,[9],8.27 µM (active)
C=CC(=O)Nc1cc2c(Nc3ccc(F)c(Cl)c3)ncnc2cc1C#CC(C)(C)N1CCN(C)CC1,Potency,[1],4.27 µM (active)
same,Potency,[2],6.03 µM (active)
same,Potency,[3],4.29 µM (active)
CC(C)[C@H](C(=O)Nc1ccc(C(=O)NO)cc1)c1ccccc1,Potency,[1],1.85 µM (active)
same,Potency,[2],2.33 µM (active)
same,Potency,[3],inactive
CCS(=O)(=O)c1cccc(-c2cc(C(=O)NC3CCN(C)CC3)c(C)c3[nH]c4ncc(C)cc4c23)c1,Potency,[1],1.04 µM (active)
same,Potency,[2],1.85 µM (active)
same,Potency,[3],2.09 µM (active)
same,Potency,Furin (Homo sapiens),24.1 µM (active)
same,Potency,[10],24.1 µM (active)
same,Potency,[7],24.1 µM (active)
same,Potency,[4],24.1 µM (active)
same,Potency,[5],inactive
same,Potency,[6],inactive
same,Potency,[8],inactive
same,Potency,[9],20.8 µM (active)
CC(NCc1ccc2c(c1)nc(NC(=O)c1ccc(-c3cn[nH]c3)s1)n2CC(C)(C)O)C(C)(C)C (centres undefined),Potency,[1],0.928 µM (active)
same,Potency,[2],0.827 µM (active)
same,Potency,[3],0.833 µM (active)
CCN1CCN(Cc2ccc(-c3cc4c(N[C@H](C)c5ccccc5)ncnc4[nH]3)cc2)CC1,Potency,[1],4.27 µM (active)
same,Potency,[2],4.79 µM (active)
same,Potency,[3],10.8 µM (active)
same,Potency,Furin (Homo sapiens),27.8 µM (active)
same,Potency,[10],44.1 µM (active)
same,Potency,[7],49.4 µM (active)
same,Potency,[4],17.1 µM (active)
same,Potency,[8],53.7 µM (active)
same,Potency,[9],38 µM (active)
COc1cc(Nc2ncc(F)c(Nc3ccc4c(n3)N(COP(=O)(O)O)C(=O)C(C)(C)O4)n2)cc(OC)c1OC,Potency,[1],7.37 µM (active)
same,Potency,[2],5.22 µM (active)
same,Potency,[3],2.35 µM (active)
CC1(C)OC2=C(C(=O)c3ccccc3C2=O)[C@H](NCc2ccccc2)[C@H]1O,Potency,[1],8.27 µM (active)
same,Potency,[2],7.37 µM (active)
same,Potency,[3],5.9 µM (active)
same,Potency,[4],inactive
Cc1[nH]c2ccccc2c1CCNCc1ccc(C=CC(=O)NO)cc1,Potency,[1],0.233 µM (active)
same,Potency,[2],0.293 µM (active)
same,Potency,[3],0.469 µM (active)
same,Potency,[4],inactive
CN1CC[C@@H](c2c(O)cc(O)c3c(=O)cc(-c4ccccc4Cl)oc23)[C@@H](O)C1,Potency,[1],0.522 µM (active)
same,Potency,[2],0.414 µM (active)
same,Potency,[3],0.418 µM (active)
same,Potency,[4],inactive
CC(=O)OCC(=O)[C@@]1(O)[C@H](C)C[C@H]2[C@@H]3C=C(C)C4=Cc5c(cnn5-c5ccccc5)C[C@]4(C)[C@@H]3[C@@H](O)C[C@@]21C,Potency,[1],14.7 µM (active)
same,Potency,[2],16.5 µM (active)
same,Potency,[3],14.8 µM (active)
same,Potency,[4],inactive
O=C(O)c1ccc2cc(-c3ccc(O)c(C45CC6CC(CC(C6)C4)C5)c3)ccc2c1,Potency,[1],1.31 µM (active)
same,Potency,[2],2.93 µM (active)
same,Potency,[3],inactive
CCCCc1nc2cc(C=CC(=O)NO)ccc2n1CCN(CC)CC,Potency,[1],2.61 µM (active)
same,Potency,[2],2.93 µM (active)
same,Potency,[3],3.32 µM (active)
same,Potency,[4],inactive
CC(C)c1cnn2c(NCc3ccccc3)cc(N[C@@H](CO)[C@H](O)CO)nc12,Potency,[1],0.585 µM (active)
same,Potency,[2],0.522 µM (active)
same,Potency,[3],0.332 µM (active)
same,Potency,[4],inactive
same,Potency,[5],inactive
same,Potency,[6],inactive
O=C(NC1CCNCC1)c1[nH]ncc1NC(=O)c1c(Cl)cccc1Cl,Potency,[1],2.69 µM (active)
same,Potency,[2],2.4 µM (active)
same,Potency,[3],1.05 µM (active)
same,Potency,[4],inactive
O=C(Nc1cc(C(F)(F)F)cc(C(F)(F)F)c1)c1cc(Cl)ccc1O,Potency,[1],1.65 µM (active)
same,Potency,[2],0.928 µM (active)
same,Potency,[3],3.72 µM (active)
same,Potency,Furin (Homo sapiens),55.5 µM (active)
same,Potency,[10],49.4 µM (active)
same,Potency,[7],49.4 µM (active)
same,Potency,[4],inactive
same,Potency,[11],4.94 µM (active)
same,Potency,[5],2.82 µM (active)
same,Potency,[6],7.94 µM (active)
same,Potency,[12],inactive
same,Potency,[13],35.5 µM (active)
same,Potency,[8],1.47 µM (active)
same,Potency,[14],0.415 µM (active)
COc1cc2c(Oc3ccc(NC(=O)C4(C(=O)Nc5ccc(F)cc5)CC4)cc3F)ccnc2cc1OCCCN1CCOCC1,Potency,[1],4.14 µM (active)
same,Potency,[2],3.69 µM (active)
same,Potency,[3],1.87 µM (active)
same,Potency,[4],inactive
same,Potency,[5],inactive
same,Potency,[6],inactive
